# Test results from PubChem BioAssay.
# Where “and” joins values, the source holds several entries; their conditions need not be identical. Identical values can stand only once. Results filed as inconclusive are left out. For some assays here: Measured potencies and affinities stand elsewhere. Calls of active or inactive are those of the source.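 How the source made its calls, unless noted: active means inhibition above 50%; inactive means the rest.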
# Assays:
# [1] = biological target: Calcium-dependent protein kinase 4 (Plasmodium falciparum (isolate 3D7)) (UniProt Q8IBS5); assay: PfCDPK4 kinase inhibitors, biochemical, TCAMS library (AID 1159588; cut-off not given, nearly all actives have IC50 up to about 0.91 µM); conditions: recombinant PfCDPK4, Kinase-Glo ATP depletion luminescence
# [2] = HepG2 cytotoxicity, primary screen, cytotoxicity control for P. falciparum antimalarial project, cell-based, ATP luminescence (AID 2303); conditions: HepG2 viability, 24-48 h, at 10 µM, stronger effect = higher value;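 further: 0% = DMSO wells and 100% = digitonin-killed cells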
# [3] = enhancers of SMN2 over SMN1 splicing, cell-based, SMN2/SMN1 luciferase reporters (AID 1598; call rule not given here); conditions: SMN2 vs SMN1 luciferase splicing reporter cells, at 10 µM; SMN1 luciferase ratio: measured here: SMN1 luciferase reporter average; SMN2 luciferase ratio: measured here: SMN2 luciferase reporter average, stronger effect = higher value; SMN2/SMN1 luciferase ratio: stronger effect = higher value
# [4] = protection against mutant huntingtin cytotoxicity, PC12 cells, LDH release (AID 1610); conditions: PC12 mutant huntingtin toxicity, final LDH at 4 uM, stronger effect = lower value
# [5] = protection of motor neurons from glutamate death, cell-based, TUNEL DNA degradation staining, MNGlu (AID 1594; call rule not given here); conditions: glutamate-induced death, at 1 µM, stronger effect = higher value
# Sequence of Calcium-dependent protein kinase 4 (Plasmodium falciparum (isolate 3D7)) (Q8IBS5 whole entry, looked up): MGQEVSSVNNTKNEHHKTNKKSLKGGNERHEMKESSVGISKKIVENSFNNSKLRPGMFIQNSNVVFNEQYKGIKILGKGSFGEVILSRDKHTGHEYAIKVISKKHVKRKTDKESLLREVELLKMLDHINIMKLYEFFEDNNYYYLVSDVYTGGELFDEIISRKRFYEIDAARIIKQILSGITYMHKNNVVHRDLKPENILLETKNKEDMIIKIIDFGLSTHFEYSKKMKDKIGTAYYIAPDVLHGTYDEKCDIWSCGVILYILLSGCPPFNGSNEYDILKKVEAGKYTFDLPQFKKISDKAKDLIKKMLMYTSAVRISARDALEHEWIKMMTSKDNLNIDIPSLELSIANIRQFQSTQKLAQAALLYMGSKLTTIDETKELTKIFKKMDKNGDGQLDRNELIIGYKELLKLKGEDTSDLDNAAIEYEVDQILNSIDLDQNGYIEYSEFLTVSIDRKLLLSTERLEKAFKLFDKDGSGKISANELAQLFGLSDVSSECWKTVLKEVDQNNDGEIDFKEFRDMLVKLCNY
structure (smiles),measurement,setting,value
CCN(CC)CCCC(C)Nc1c2ccc(Cl)cc2nc2ccc(OC)cc12 (stereo not drawn),outcome,[1],inactive
CCN(CC)CCCC(C)Nc1ccnc2cc(Cl)ccc12 (stereo not drawn),inhibition,[2],12% (inactive)
same,outcome,[1],inactive
NC12CC3CC(CC(C3)C1)C2,SMN1 luciferase ratio,[3],0.84
same,SMN2/SMN1 luciferase ratio,[3],1.22 (active)
same,SMN2 luciferase ratio,[3],1.01
same,inhibition,[2],31% (inactive)
same,outcome,[1],inactive
c1ccc(CC2=NCCN2)cc1,inhibition,[2],3% (inactive)
same,outcome,[1],inactive
c1ccc([C@H]2CN3CCSC3=N2)cc1,inhibition,[2],11% (inactive)
same,outcome,[1],inactive
CC[C@H]1CN2CCc3cc(OC)c(OC)cc3[C@@H]2C[C@@H]1C[C@H]1NCCc2cc(OC)c(OC)cc21,inhibition,[2],43% (inactive)
same,outcome,[1],inactive
CCCCCN=C(N)N/N=C/c1c[nH]c2ccc(OC)cc12,inhibition,[2],16% (inactive)
same,outcome,[1],inactive
N=C(N)c1ccc(OCCCCCOc2ccc(C(=N)N)cc2)cc1,outcome,[1],inactive
CCN(CCO)CCCC(C)Nc1ccnc2cc(Cl)ccc12 (stereo not drawn),inhibition,[2],3% (inactive)
same,outcome,[1],inactive
CC(C)C(=O)Nc1ccc([N+](=O)[O-])c(C(F)(F)F)c1,normalised LDH release,[4],0.739
COC1=CC(=O)C[C@@H](C)[C@]12Oc1c(Cl)c(OC)cc(OC)c1C2=O,protection,[5],17% (active)
CN(C)CCOC(c1ccc(Cl)cc1)c1ccccn1 (stereo not drawn),normalised LDH release,[4],0.839
CCc1nc(N)nc(N)c1-c1ccc(Cl)cc1,inhibition,[2],66% (active) and 71% (active)
